Data as given in PubChem BioAssay (NCI).
About 83,000 compounds went through this panel and 20% of them were active in at least one assay; those are over-represented in the sample as a whole.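 For each line, cells grew in 96-well plates with the test compound present at a single concentration for 48 hours.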 A number with no mark means an inactive call. Activity calls are given as the source filed them. Rule for the calls: active = growth percent below 10; inactive = the rest.

Tested on: MDA-MB-468 breast
Test: NCI-60 one-dose screen, 48 h (100 = growth as untreated, 0 = no growth, -100 = all killed)
Conditions: 10 µM unless noted

SMILES | growth
O=c1[nH]c2cc(Cl)c(Cl)cc2o1 | 111%
COc1ccc(-c2cn[nH]c2-c2cc(OC)c(OC)c(OC)c2)cc1 | 11.8%
COc1cc(Cl)ccc1C | 64.9%
COc1cc(C2CC(=O)Nc3c2cc(Br)c2ccccc32)cc(Br)c1OC (stereo not given) | 3.67% (active)
O=C1[C@H]2Cc3c([nH]c4ccccc34)[C@H](c3ccc(Cl)cc3)N2C(=O)CN1C1CCN(Cc2c(Cl)cccc2Cl)CC1 | 57.5%
N[C@H]1CCC[C@@H]1NCCCCN1C(=O)c2cccc3cc([N+](=O)[O-])cc(c23)C1=O | 38.8%
CN(C)CCOc1cccc(NC2=C(Cl)C(=O)C(Nc3cccc(OCCN(C)C)c3)=C(Cl)C2=O)c1 | -47.1% (active)
Cc1ccc(NC2CC(=O)N(c3c(C)cc(C)cc3C)C2=O)c(C)c1 (stereo not given) | 114%
C/C(=C(/c1ccc(Cl)cc1)c1ccc(OCCCN(C)C)cc1)c1ccc(Cl)cc1 | 89.4%
CC1(C(N)=O)CCC(C(=O)O)C1(C)C (stereo not given) | 99.2%
COc1cccc(CC(C)=C(c2ccc(OCCCN(C)C)cc2)c2ccc(OCCCN(C)C)cc2)c1 | -83.4% (active)
N#CC1=C(N)Oc2c(ccc3ccccc23)C1c1cc(=O)oc2ccc(Cl)cc12 (stereo not given) | 62%
CCCn1cnc2c(c1=N)C(c1ccc(OC)cc1)c1sc3c(CC)cccc3c1O2 (stereo not given) | 39.4%
CCOC(=O)c1cc(C(=O)c2cc(OC)c(OC)c(OC)c2)n2ccc(-c3cc[n+](CC(=O)c4cc(OC)c(OC)c(OC)c4)cc3)cc12 | 43.2%
Cc1cc(C(N)=O)cc(C)c1C(=O)OCCCl | 115%
COc1ccc2c(c1)sc1nc(-c3ccccc3)c(-c3cccc4ccccc34)n12 | 11.5%
Cc1cc2c(cc1C)[n+](Cc1ccc3ccccc3n1)cn2Cc1ccc2ccccc2n1 | -35.5% (active)
N#Cc1ccc(C(=O)CSc2nccc(Nc3ccc(C(=O)O)cc3)n2)cc1 | 101%
COC(=O)N[C@@H](C)CNc1nccc(-c2cn(C(C)C)nc2-c2cc(Cl)cc(NS(C)(=O)=O)c2F)n1 | 99.4%
CCCCCCCCCCCC(=O)C(CCCCCCCCCC)C(=O)Nc1ccccc1 (stereo not given) | 109%

SMILES | growth
O=C(NCc1cn(Cc2cccc(Oc3ccccc3)c2)nn1)c1cccnc1Nc1ccccc1 | 18.1%
CCc1ccc(OC(=O)CCl)cc1 | 116%
COc1cc(/C=C/c2cc(/C=C/c3ccc(O)c(OC)c3)n(-c3ccccc3)n2)ccc1O | -31.9% (active)
CC(C)C1C2=C(NCCN1C(=O)Cc1ccccc1)C(C)(C)N(Cc1ccccc1)C2=O (stereo not given) | 95.5%
O=C1Nc2ccccc2C2c3cccn3-c3ccccc3N12 (stereo not given) | 47.8%
CCc1nc2ccc(Cc3ccc(C(=O)NO)cc3)cc2c(=O)n1CCc1ccccc1 | -65.1% (active)
CCOC(=O)c1c(NC(=O)c2cccc(C(F)(F)F)c2)sc2cc(O)ccc12 | 85.4%
NN1CCOC(c2ccccc2)C1 (stereo not given) | 113%
CC(CSc1n[nH]c(=S)s1)c1ccccc1 (stereo not given) | 114%
O=C(CCl)n1nnnc1Cc1ccccc1 | 101%
COc1ccc(-c2cc(/C=C/C(=O)c3cc(OC)c(OC)c(OC)c3)[nH]n2)cc1OC | -63.8% (active)
CNCc1cccc2c1OCCCCCCC(C)(O)CC(C)(C)S(=O)(=O)c1ccc(cc1)-c1cnc(N)c(n1)C(=O)N2 (stereo not given) | -54.1% (active)
O=C(NCCNC(c1ccccc1)C(NCCNC(=O)c1ccccc1)c1ccccc1)c1ccccc1 (stereo not given) | 81.5%
O=C(Nc1cccc(-n2ccc3c(NC(=O)c4ccccc4)nccc32)c1)c1ccc(N2CCOCC2)c(C(F)(F)F)c1 | -2.66% (active)
CCOc1ccc(C(C)=O)cc1NC(=O)c1cccc(-c2nnn(CC)n2)c1 | 17.5%
CCN(CC)c1ccc(C(=O)c2ccc(N(CC)CC)cc2)cc1 | -36% (active)
COc1ccc(C2=NN(C(=O)c3cc(OC)c(OC)c(OC)c3)C(c3ccc(N(C)C)cc3)C2)cc1 (stereo not given) | 22.7%
O=C(N/N=C/c1c[nH]c2ccccc12)c1cc(-c2ccccc2)on1 | 94.9%
Cc1cc(N)cc(C)c1-c1c(Br)cc(N)cc1Br | -28% (active)
CN(C)c1ccc(/C=C(\C#N)c2cc3ccccc3[nH]2)cc1 | -3.07% (active)
